Among all 220,000 compounds or so, about 8,200 (3.7%) were called active. Only a selection was taken, and actives are over-represented in it overall. Values without a mark were called inactive.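 Rule for the calls: active = compounds that reduced the stress-induced luciferase reporter signal by more than about 70% of percent inhibition (limit read from the data); inactive = the rest.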

The nature of the assay: blockers of ER-stress CHOP reporter expression – cell-based, unfolded protein response, luciferase reporter, primary screen (AID 2732).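 Note: 0% = tunicamycin plus vehicle and 100% = wells without tunicamycin.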 Particulars: CHO-K1 CHOP-promoter luciferase, tunicamycin-induced, 15-18 h; at 10 µM; stronger effect = higher value. A general note: A reporter such as luciferase makes a cellular process visible.
As for `Cc1ccc(NC(=O)CN(C)Cc2ccc(F)cc2)c([N+](=O)[O-])c1`, the inhibition was 71.6% (active).
For the compound `CSc1nnnn1-c1c(C)cc(C)cc1C`, the inhibition is 3.56%.
For `NC(=O)c1sc2nc3c(c(-c4ccccc4)c2c1N)CCC3` the value was 70.9% (active).
Next, `CC1CC(NC(=O)/C(C#N)=C/c2ccc[nH]2)CC(C)(C)C1` (stereo not drawn): -0.59%.
For the compound `CNC(=S)NNC(=O)c1oc2nc(-c3ccccc3)cc(-c3ccco3)c2c1N`, the inhibition is -27.7%.
Next, `Cn1c(=O)c2[nH]c(NCC3CCCO3)nc2n(-c2ccccc2)c1=O` (stereo not drawn): 8.41%; `Fc1ccc(/C=N/Nc2nc(-c3cccnc3)nc3ccccc23)cc1`: 1.02%.
For `O=[N+]([O-])c1cccc(C2=NCCS2)c1` the value was 5.31%; for `CN(C)c1cc(-c2ccc(F)cc2)oc(=O)c1Cl`, 12.7%; for `O=c1c2ccccc2c(-c2ccc(Br)cc2)nn1Cc1ccccc1`, 36.9%.
In the case of `COc1cccc(CNC(=O)c2n[nH]c3ccccc23)c1`, the inhibition was 15.2%.
As for `Cc1cc(=O)[nH]c(N/N=C/c2ccc3c(c2)OCCO3)n1`, the inhibition is -1.69%.
Turning to `CCCCCCn1c(SCC(=O)c2ccccc2)nc2c1c(=O)[nH]c(=O)n2C`, the inhibition is -4.27%.
For `COCCNC(=O)CCCn1c(=O)c2ccccc2n(Cc2cccc([N+](=O)[O-])c2)c1=O` the value was -6.2%.
For `COC(=O)c1cn(C(=O)c2ccc(Cl)cc2)c2ccccc12` the value was 9.55%.
For `Cc1ccc(NC(=S)N2CCCC(c3ccccc3)=N2)cc1` the value was 16.8%; for `CSc1nc(-c2ccccc2)nc(C(Cl)Cl)n1`, 102% (active).
Turning to `O=C(Nc1ccc(Cl)cc1)Nc1nnc(/C=C/c2ccccc2)s1`, the inhibition is 46.8%.
Next, `Cc1nn(Cc2ccc(Cl)c(Cl)c2)c(C)c1NC(=O)c1cc(C2CC2)on1`: 82.7% (active).
For `CCN1CCN(c2nc(Nc3cc(OC)ccc3OC)nc(Nc3cc(OC)ccc3OC)n2)CC1` the value was -5.76%; for `Cc1nc(-c2ccc(Cl)cc2)sc1C1(C)CC(c2ccccc2F)=NO1` (stereo not drawn), -3.45%.
Next, `CSc1sc(C(=O)NNC(=O)c2ccc(Cl)cc2)c2c1C=CCC2`: 0.19%.
Take `C=CCC(Nc1ccccc1)c1cccc(OC)c1OC` (stereo not drawn): the inhibition is 29.3%.
For `CC1CCN(C(=O)c2ccc(CSc3ccc(Cl)cc3)cc2)CC1` the value was 80.3% (active); for `Cc1ccc(OCC(=O)c2cc(C)n(Cc3ccco3)c2C)c([N+](=O)[O-])n1`, 31%.
Next, `CCN1CCN(c2nc(Nc3cccc(F)c3)nc(N)c2[N+](=O)[O-])CC1`: 3.99%; `CCOC(=O)c1ccc(N=C2SC(C(=O)NC)CC(=O)N2CCc2ccccc2)cc1` (stereo not drawn): -10.9%.
For `CC(O)c1nc2c(c(=O)n(C)c(=O)n2C)n1C` (stereo not drawn) the value was 10.6%; for `O=C(NCCc1c[nH]c2ccc(Cl)cc12)c1ccc([N+](=O)[O-])cc1`, -3.24%; for `CCOc1ccc2nc(Cl)c(C3CC(c4ccccc4)=NN3C(=O)c3cccs3)cc2c1` (stereo not drawn), 90.5% (active).
As to `CC(=O)NCC(O)c1ccc([N+](=O)[O-])cc1` (stereo not drawn), the inhibition was 5.99%.
For `CC(C)Sc1nnc([C@H](Cc2ccccc2)NC(=O)OC(C)(C)C)o1` the value was 11.1%; for `CC(C)C[C@H](CO)Nc1nc(N(C)c2cccc(Cl)c2)c2ncn(C(C)C)c2n1`, 21.8%; for `Cc1nnc(NC(=O)Nc2ccc(Cl)c(Cl)c2)s1`, 86.9% (active).
Next, `CCNc1nc(Oc2ccc(C(=O)OC)cc2)nc(N2CCOCC2)n1`: -6.61%.
For `COc1ccc(NC(=O)Nc2ccc3nsnc3c2)cc1` the value was 4.53%; for `CC(C)(C)C(=O)Nc1c(Br)c(C2CC2)nn1-c1ccccc1`, 0.02%.
As for `Cc1cc(C)cc(N(CC(=O)N2CC=C(c3ccccc3)CC2)S(=O)(=O)c2c(C)noc2C)c1`, the inhibition was 70% (active).
For `Cc1cc(OCCCCOc2ccc(C#N)cc2)ccc1[N+](=O)[O-]` the value was 32.1%; for `COc1ccc(Cn2cccc(NC(=O)Nc3ccc(C#N)cc3)c2=O)cc1`, 62.7%.
For `O=C(CSc1ccccc1)Nc1nnc(/C=C/c2ccccc2)s1` the value was 88.6% (active); for `CCn1c(SCC(=O)Nc2nc3ccc(OC)cc3s2)nnc1-c1ccoc1C`, 14.3%; for `CCN(CC)C(=O)CSC(Nc1cccc(F)c1)=C(C#N)C#N`, -25.7%.
Regarding `CCOC(=O)c1c(NC(=O)NC(C)(C)C)sc2c1CCN(C)C2`, the inhibition was 16.3%.
Next, `CCN(CC(=O)Nc1ccc(S(=O)(=O)N2CCCC2)cc1)CC(=O)Nc1cccc(OC)c1`: 2.69%; `CCOC(=O)N1CCN(C(=O)C2CCN(c3ncnc4c3sc3cccc(F)c34)CC2)CC1`: 85.7% (active).
Next, `O=[N+]([O-])c1cc([N+](=O)[O-])c2cccnc2c1O`: 16.7%; `O=C(CCN1C(=O)/C(=C/c2cccs2)SC1=S)NNC(=O)c1cccc(O)c1`: 46.3%.
Consider `CCNCc1cc2cc(C)ccc2[nH]c1=O`, for which the inhibition was -7.23%.
For `COc1ccc(CCNC(=O)C(Sc2ccccn2)c2ccccc2)cc1OC` (stereo not drawn) the value was 6.29%.
For the compound `CCOC(=O)CSc1nc(C)c(Oc2ccc(Cl)cc2Cl)c(=O)[nH]1`, the inhibition was 10.4%.
For `NC(=O)COc1ccc(C23CC4CC(CC(C4)C2)C3)cc1` the value was 103% (active); for `CC(=O)Nc1ccc(C(=O)/C=C/c2ccc[nH]2)cc1`, -14.3%.
For `CC1CCN(c2ccc([N+](=O)[O-])c(SCCO)c2)CC1` the value was 7.43%; for `Cc1ccc(NC(=O)c2c(NC(=O)CCC(=O)O)sc3c2CCCCC3)cc1`, 5.76%; for `CCOc1ccc2nc(SC(CC)C(=O)Nc3cc(C)on3)sc2c1` (stereo not drawn), 27.5%.
Next, `CCCC(=O)NC(Nc1ccccc1OC)C(Cl)(Cl)Cl` (stereo not drawn): 21.3%; `CCCc1nc2ccccc2c(C(=O)OCC(=O)c2ccc3c(c2)NC(=O)CO3)c1CC`: 102% (active).
Consider `O=C(O)C1CCN(C(=O)c2cc(F)cc3c2OCOC3)CC1`, for which the inhibition was 12.2%.
As to `CC(C)Cc1ccc(C(C)C(=N)N)cc1` (stereo not drawn), the inhibition is 4.47%.
For `O=C(O)C#Cc1cccc2ccccc12` the value was -1.61%; for `O=C(NC(Nc1nc2ccc([N+](=O)[O-])cc2s1)(C(F)(F)F)C(F)(F)F)c1ccccc1`, 106% (active); for `O=C(COc1ccccc1F)NC1CC1`, 40%.
For `COC(=O)C(C)Sc1nc2c(c(=O)n(C)c(=O)n2C)n1Cc1cccc(C)c1` (stereo not drawn) the value was 11.8%; for `CN(C)c1nc(=Nc2cccc(Cl)c2)ss1`, 74.4% (active); for `CC(C)c1nc(SCC(=O)NC(=O)NC(C)(C)C)n[nH]1`, 18.7%.
For `CCCN1CNC(=S)N(CCc2ccccc2)C1` the value was 1.62%.
For `CCCN(CCC)S(=O)(=O)c1ccc(C(=O)NNC(=O)c2cc(OC)c(OC)c(OC)c2)cc1`, the inhibition is 2.06%.
Next, `CCCOc1cc(C)c(S(=O)(=O)n2nnc3ccccc32)cc1C`: -25.8%; `Cc1ccc(-c2noc(CSc3nnc(-c4cccs4)n3C)n2)cc1`: -8.68%; `OC(COc1ccc2c(c1)CCC2)CN1CCN(c2cccc(Cl)c2)CC1` (stereo not drawn): 44.8%.
For `O=C(Nc1nc2c(F)cc(F)cc2s1)C1COc2ccccc2O1` (stereo not drawn) the value was 17.5%; for `C=CCOc1ccc(/C=C2\SC(=S)N(CCC(=O)O)C2=O)cc1`, 88% (active).
Next, `CCc1cc(Br)ccc1NC(=O)C1CCCO1` (stereo not drawn): -17.3%; `CC(Nc1nc(N2CCCC2)nc2ccccc12)c1ccccc1` (stereo not drawn): 34.2%.
With `Cc1ccc(OCC(=O)N/N=C\c2ccco2)c(C)c1`, the inhibition is 12.7%.
For `O=C(NC1CCN(Cc2ccccc2)CC1)c1ccccc1F` the value was 22.9%; for `CN(C)S(=O)(=O)c1ccc(NC(=O)COC(=O)Cn2[nH]c(=O)c3ccccc3c2=O)cc1`, 0.58%.
On to `Cc1nc2nc(SCC(=O)c3ccccc3)[nH]c2cc1Br`, for which the inhibition was -0.2%.
Next, `O=C(Nc1nnc(-c2ccco2)o1)c1ccc(S(=O)(=O)N2CCOCC2)cc1`: 13.2%.
As for `Cc1sc2nc(CSCC(=O)Nc3c(Cl)cccc3Cl)[nH]c(=O)c2c1C`, the inhibition was 0.31%.
Next, `C/C(Cl)=C\Cn1c(Nc2cccc(C)c2)nc2c1c(=O)n(C)c(=O)n2C`: 76.1% (active); `Cc1nc(-c2nnc(SCC(=O)Nc3cc(C(F)(F)F)cc(C(F)(F)F)c3)n2C)cs1`: 61.4%.
For `C=CCn1c(SCc2nnc(-c3ccccc3)o2)nnc1C(O)c1ccccc1` (stereo not drawn) the value was 14%.
Next, `Cc1cccc(NC(=O)CSc2nnc(CCNC(=O)OC(C)(C)C)o2)c1C`: -14.5%; `CCN(CC)S(=O)(=O)c1ccc(C)c(NC(=O)COc2ccc(Br)cc2Cl)c1`: 88% (active); `COc1ccccc1-n1cn[nH]c1=S`: 11.5%.
Turning to `COCCN(CCOC)C(=S)Nc1ccccc1Cl`, the inhibition was 15.1%.
For `COc1cc(CN(C)Cc2nc3cc(C(F)(F)F)ccc3c(=O)[nH]2)ccc1OC(F)F` the value was 34.5%; for `CC(C)C(=O)N1CCC2(CC1)Oc1ccc(F)cc1C(=O)C21CC(c2ccccc2)=NO1` (stereo not drawn), 19.9%; for `CCCc1nc2oc3c(=O)[nH]cnc3c2c2c1COC(C)(C)C2`, -14.7%.
For `COc1ccc(-c2cc(C(F)(F)F)nc(S(C)(=O)=O)n2)cc1OC` the value was 109% (active); for `Cc1ccc(-n2ncc3c(=O)n(-c4ccc(C)c(C)c4)c(-c4ccco4)nc32)cc1`, 37.9%.

What is called inhibition is the change of the read-out against control, counted positive when it falls.

Values taken from PubChem BioAssay AID2732 (Emory University Molecular Libraries Screening Center, 2010).
